Assay outcomes from PubChem BioAssay.
UBC13 inh: inhibitors of human UBC13 polyubiquitin chain formation | inhibition, % at 20 µM | TR-FRET | AID 485273 | 0.47% of 330,000 active; in the data active means inhibition above about 45%, passing the limit was not always enough
Target sequence (P61088 whole entry, looked up): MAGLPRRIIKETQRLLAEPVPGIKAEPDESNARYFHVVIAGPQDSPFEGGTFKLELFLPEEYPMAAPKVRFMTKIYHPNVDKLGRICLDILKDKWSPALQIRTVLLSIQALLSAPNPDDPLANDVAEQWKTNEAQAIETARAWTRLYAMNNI
MEKK2mut PB1 HTS: signal of MEK5 binding to mutant human MEKK2 PB1 domain; bead flow cytometry, Alexa488-MEK5 binding to MEKK2 mutant; percent response, % at 10 µM; 0.35% of 290,000 active; AID 1530; in the data active means percent response above about 24%, passing the limit was not always enough
MEKK2wt PB1 HTS: raises or lowers MEK5 binding to wildtype human MEKK2 PB1 domain; bead flow cytometry, Alexa488-MEK5 binding to MEKK2 WT; actives lie on both sides; 1.1% of 290,000 active; binding response (% of control), % at 10 µM; in the data active means binding response below about 67% or above about 130%
MEKK3 PB1 HTS: MEKK3-MEK5 PB1 interaction, increase or decrease. Q99759. bead-based flow cytometry, Alexa488-MEK5 binding to MEKK3; actives lie on both sides; 0 = blocked by unlabeled MEK5, 100 = vehicle. AID 1529. 1.4% of 290,000 active. binding response (% of control), % at 10 µM;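 active means binding response more than 3 SD above or below the average of its plate-row segment, actives on both sides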;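 further: Alexa488 bead fluorescence after subtracting the streptavidin-only scavenger bead signal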
MEKK2wt confirm: raises or lowers MEK5 binding to wildtype human MEKK2, retest; shares compounds with MEKK3 PB1 HTS; bead flow cytometry, Alexa488-MEK5 binding to MEKK2 WT; actives lie on both sides; binding response (% of control), % at 10 µM; 2.4% of 5,900 active; AID 1892; in the data active means binding response below about 16% or above about 210%; inactive means in between
MEKK2mut-MEK5: signal of MEK5 binding to mutant human MEKK2, retest. shares compounds with MEKK3 PB1 HTS. bead flow cytometry, Alexa488-MEK5 binding to MEKK2 mutant. percent response, % at 10 µM. 2% of 5,900 active. AID 1893; in the data active means percent response mostly above about 71%, no sharp cut-off; inactive means mostly below about 38%;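 further: higher means compound restores mutant binding toward wildtype level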
MEKK3 confirm: confirmation of inhibitors of MEK5 binding to human MEKK3 | shares compounds with MEKK3 PB1 HTS | bead flow cytometry, Alexa488-MEK5 binding to MEKK3; stronger effect = lower value | binding response (% of control), % at 10 µM | 1.8% of 5,900 active;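 active means binding response below 72% of control, or above a set upper limit, though filed actives all read lower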
Large screens that a line does not name were inactive (follow-up assays come after a bar, where shown); [ ] = another dose, or the depositor's remark. Hits are enriched below; roughly 2.3% of the tested compounds scored in any of these assays.

O=C(Cn1c2c(c(=O)n3ncnc13)CCC2)N/N=C/c1ccc(Cl)cc1	MEKK3 PB1 HTS 48[inhibitor] | MEKK2wt confirm inactive | MEKK2mut-MEK5 inactive | MEKK3 confirm inactive
Fc1cccc(Nc2nc(Cl)nc(Cl)n2)c1	MEKK2wt PB1 HTS 3.0[inhibitor], MEKK3 PB1 HTS 3.0[inhibitor] | MEKK2wt confirm inactive | MEKK2mut-MEK5 inactive | MEKK3 confirm inactive
Nc1nc(Cl)cc(Sc2ccc3ccccc3c2)n1	MEKK2mut PB1 HTS 26 | MEKK2wt confirm inactive | MEKK2mut-MEK5 inactive | MEKK3 confirm inactive
CCN1C(Nc2ccccc2)=NC[C@@H]1Cc1ccccc1	none
CC(C)=CC1C(C(=O)Nc2ccc(S(=O)(=O)N3CCOCC3)cc2)C1(C)C (centres undefined)	none (no result: MEKK2mut PB1 HTS, MEKK2wt PB1 HTS, MEKK3 PB1 HTS)
CC(O)Cn1c(N2CCCC2)nc2c1c(=O)[nH]c(=O)n2C (centres undefined)	none
CC(SC1=Nc2ccccc2C2CC=NN12)C(=O)NC1(C#N)CCCCC1 (centres undefined)	none (no result: MEKK2mut PB1 HTS, MEKK2wt PB1 HTS, MEKK3 PB1 HTS)
Cc1ccc(S(=O)(=O)N2CCN(C(=O)c3ccc(N4CCCCC4)c([N+](=O)[O-])c3)CC2)cc1	none
O=C1COc2ccc(C(=O)CSc3nnnn3-c3ccccc3)cc2N1	none
O=[N+]([O-])c1cccc(Nc2nc(Cl)nc(Cl)n2)c1	none
Cn1c(=O)c2c(nc(Cl)n2Cc2ccc(Cl)c(Cl)c2)n(C)c1=O	none (no result: MEKK2mut PB1 HTS, MEKK2wt PB1 HTS, MEKK3 PB1 HTS)
COc1ccc(/C=C/C(=O)N2CCN(S(=O)(=O)/C=C/c3ccccc3)CC2)cc1OC	MEKK3 PB1 HTS 145.0 | MEKK2wt confirm inactive | MEKK2mut-MEK5 inactive | MEKK3 confirm inactive
CCC(C)NCC(=O)Nc1ccc(-c2nc3cc(NC(=O)CNC(C)CC)ccc3o2)cc1 (centres undefined)	MEKK2mut PB1 HTS 34, MEKK2wt PB1 HTS 160 | MEKK2wt confirm inactive | MEKK2mut-MEK5 inactive | MEKK3 confirm inactive
CCC(C(=O)NC(C)(C)C)N(C(=O)Cn1nnc(-c2ccccc2F)n1)c1cnc2ccccc2c1 (centres undefined)	MEKK3 PB1 HTS 128 | MEKK2wt confirm inactive | MEKK2mut-MEK5 inactive | MEKK3 confirm inactive
Cc1ccc(N/C(CSC(N)=O)=N/S(=O)(=O)c2ccccc2)cc1	MEKK3 PB1 HTS 125 | MEKK2wt confirm inactive | MEKK2mut-MEK5 inactive | MEKK3 confirm inactive
N=C1C=CC=C2C1=NC1(CCCCC1)N2O	MEKK2wt PB1 HTS 2.0[inhibitor], MEKK3 PB1 HTS 2.0[inhibitor] | MEKK2wt confirm inactive | MEKK2mut-MEK5 inactive | MEKK3 confirm inactive
C[N+]1=C(/C=C/Nc2ccccc2Cl)C(C)(C)c2ccccc21	none
CCOC(=O)c1cc(-c2ccc3c(c2)OCCO3)nc2c1c(C)nn2CCC#N	UBC13 inh inconclusive
Cn1c(=NC(=O)COc2ccccc2)sc2ccccc21	MEKK3 PB1 HTS 74[inhibitor] | MEKK2wt confirm inactive | MEKK2mut-MEK5 inactive | MEKK3 confirm inactive
CC(=O)Nc1ccc(N=Cc2c(O)c(C(=O)Nc3ccccc3)cc3ccccc23)cc1	MEKK2wt PB1 HTS 10[inhibitor] | MEKK2wt confirm inactive | MEKK2mut-MEK5 inactive | MEKK3 confirm inactive
COc1cc(OC)c2c(-c3ccccc3)cc(=O)oc2c1C(CC(=O)N1CCOCC1)c1ccc2c(c1)OCO2 (centres undefined)	MEKK2wt PB1 HTS 144 | MEKK2wt confirm inactive | MEKK2mut-MEK5 inactive | MEKK3 confirm inactive
COc1ccc(S(=O)(=O)NCCSc2ccc(C)cc2)cc1OC	MEKK3 PB1 HTS 122 | MEKK2wt confirm inactive | MEKK2mut-MEK5 inactive | MEKK3 confirm inactive
O=c1nc(-c2ccccc2)cc(C(F)(F)F)[nH]1	none
CC(=O)Nc1ccc(/C=C/c2noc(-c3ccccc3O)n2)cc1	none
CCOC(=O)c1sc(NC(C)=O)nc1-c1ccccc1	MEKK2wt PB1 HTS -2.0[inhibitor], MEKK3 PB1 HTS 1.0[inhibitor] | MEKK2wt confirm inactive | MEKK2mut-MEK5 inactive | MEKK3 confirm inactive
